Screens as filed in PubChem BioAssay.
Shown are actives, neighbours in structure and some others; about 0.51% of the full set was active somewhere.
E coli growth-1: counter-screen for AddAB inhibitors: E. coli growth inhibition; E. coli V3065 growth, OD600 absorbance, 18 h; inhibition, % at 11.9 µM; actives 0.27% (n = 330,000); AID 449728;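 active = inhibition above the campaign's mean inhibition across all tested compounds plus 3 SD, cut at about 9.9% in these data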;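 also: uninfected addAB+ strain grown without phage in ampicillin broth; 0% = DMSO wells and 100% = ciprofloxacin 0.95 µg/ml wells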
phage Ecoli inh: E. coli growth loss with phage present. inhibition, % at 11.9 µM. growth absorbance. AID 651602. actives 0.26% (n = 360,000); in the data active = inhibition above about 11%
Tat export inh: E. coli Tat transport inhibition | actives 0.036% (n = 340,000) | AID 488895 | E. coli MC4100 TorA-mCherry Tat export, fluorescence | inhibition, % at 10 µM;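 active = mean replicate inhibition at least 50% and at least half of replicates individually reaching 50%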;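 also: exported cargo escapes ClpAP degradation while cytoplasmic cargo is degraded and loses fluorescence; 0% = median of neutral control wells and 100% = median of NaSCN control wells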
AddAB inh: less growth of phage-infected E. coli with AddAB; E. coli expressing H. pylori AddAB, absorbance growth; inhibition, % at 11.9 µM; actives 0.29% (n = 330,000); AID 435030; in the data active = inhibition above about 12%;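 also: 0% = vehicle wells of infected cells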
E coli growth-2: inhibitors of Escherichia coli growth; actives 0.21% (n = 330,000); AID 1053175; OD600, 23 h; active compounds read low; OD600 absorbance (no concentration beside the values);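 active = OD600 absorbance below the run mean of sample wells minus 3.6 SD, in any replicate, cut at about 0.56 in these data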
* = called active by the depositor; i = inactive; x = no result shown; ! = not confirmed by another sample.

SMILES | E coli growth-1 | phage Ecoli inh | Tat export inh | AddAB inh | E coli growth-2
Cc1ccc2[nH]c3c(NCc4ccccc4)ncnc3c2c1 | x | 2 | x | x | 0.46*
CC(C)C[C@@H]1CN=C(N)N1C[C@@H]1CCCN1C[C@@H](C(C)C)N1C[C@@H](Cc2ccccc2)N(CCc2ccc(Cl)c(Cl)c2)C1=N | -1 | 3 | 8 | 1 | 0.07*
C/C(=N\Nc1ncnc2sc(C)c(C)c12)c1ccccn1 | 14* | 6 | 20 | 11 | x
CC(CCc1ccccc1)NC(=O)C(Cc1ccccc1)NC(N)=O (centres undefined) | 1 | 4 | -3 | 2 | 0.53*
Cc1ccsc1C(=O)Nc1nnc(-c2ccco2)o1 | -1 | 11 | 7 | 3 | 0.41*
COc1ccc(-c2nn(CCC#N)cc2C=NO)cc1OC | x | x | x | x | 0.7
Cc1sc2cc3c(c(C(=O)c4ccccc4)[n+]2c1C)-c1cccc2cccc-3c12 | 0 | 3 | x | 6 | 0.56
O=C(Nc1nnc(N2CCCCCC2)s1)c1cc(-c2ccc(Br)cc2)on1 | 3 | 1 | 9 | 1 | 0.76
O=C(OC[C@H]1O[C@@H](OC(=O)c2cc(O)c(O)c(OC(=O)c3cc(O)c(O)c(O)c3)c2)[C@H](OC(=O)c2cc(O)c(O)c(OC(=O)c3cc(O)c(O)c(O)c3)c2)[C@@H](OC(=O)c2cc(O)c(O)c(OC(=O)c3cc(O)c(O)c(O)c3)c2)[C@@H]1OC(=O)c1cc(O)c(O)c(OC(=O)c2cc(O)c(O)c(O)c2)c1)c1cc(O)c(O)c(OC(=O)c2cc(O)c(O)c(O)c2)c1 | 30* | x | x | 28* | x
CC[n+]1ccc(/C=C/c2ccc(N(C)C)cc2)c2ccccc21 | x | -1 | -300 | x | 0.35*
O=C(CO)NN=Cc1ccccc1F | x | x | x | x | 0.72
NC(=NOC(=O)c1ccc(Cl)cc1)c1ncc([N+](=O)[O-])s1 | x | x | x | x | 0.46*
CS(=O)(=O)c1ccc(C(O)C(CF)NC(=O)C(Cl)Cl)cc1 (centres undefined) | x | x | x | x | 0.06*
Oc1ccc(C=NNC(=S)N2CCOCC2)cc1 | x | x | x | x | 0.67
CC(=O)OCc1c(COC(C)=O)[n+](=O)c2ccccc2n1[O-] | 6 | 10 | -10 | 9 | 0.47*
COC(=O)C1=C(C(=O)OC)C2Nc3ccccc3[C@@]23CC(C(=O)OC)N(C(=O)NC2CCCCC2)C3=N1 (some centres undefined) | x | x | x | x | 0.69
CNCC(CC1CCCCC1)NCC(CC(C)C)NCCc1cccc(C(F)(F)F)c1 (centres undefined) | x | x | x | x | 0.068*
CCC(=O)Nc1sc(Cc2ccc3c(c2)OCO3)c(C)c1C(N)=O | -2 | 0 | -3 | 0 | 0.66
Oc1c(CN2CCN(c3ccccc3)CC2)cc(Br)c2cccnc12 | 4 | 5 | 5 | 9 | 0.46*
C#CCCOC(=O)N1C2=NC(C(=O)OC)=C(C(=O)OC)C3Nc4ccccc4[C@]23CC1C(=O)OC (some centres undefined) | x | x | x | x | 0.7
COc1ccc(NC(=O)ON=Cc2ccncc2)cc1 | x | x | x | x | 0.71
C#CCOCCOCCOCCNc1nc(N2CCN(C(=O)C(Cc3ccc(O)cc3)n3cc(C(N)CC(C)C)nn3)CC2)nc(N2CCN(C(=O)C(C(C)CC)n3cc(C(N)CC(C)C)nn3)CC2)n1 (centres undefined) | x | x | x | x | 0.65
O=C1NCCCC1C(=O)NN=Cc1cccc(Cl)c1 (centres undefined) | x | x | x | x | 0.66
O=[N+]([O-])c1ccc(C=NNS(=O)(=O)c2ccc(F)cc2)o1 | x | x | x | x | 0.44*
COc1cc(C)c(Cc2cnc(N)nc2N)cc1OC | 101* | x | x | 100* | x
SMILES | E coli growth-1 | phage Ecoli inh | Tat export inh | AddAB inh | E coli growth-2
CC(=O)NS(=O)(=O)c1ccc(N)cc1 | 10*! | 6 | 12 | -2 | 0.7
O=C(Oc1ccc(C=NNC(=O)c2ccccc2F)cc1)c1ccccc1 | x | x | x | x | 0.7
CCCCNC(=O)NCC(=O)Nc1ccc(F)c(F)c1 | -2 | 1 | 11 | -2 | 0.69
CC(C)N=C(N)N=C(N)Nc1ccc(Cl)cc1 | 4 | 6 | 15 | -2 | 0.64
Cc1cc(NN=Cc2ccccc2Br)nc2ccccc12 | x | x | x | x | 0.68
CCn1cc(C(=O)O)c(=O)c2cc(OC)ccc21 | 3 | -1 | -1 | 10 | 0.53*
COc1ccc(C=Nn2c(SC)nnc(C(C)(C)C)c2=O)cc1OC | x | x | x | x | 0.75
O=C(NNc1ccc(O)cc1)c1ccc(Br)cc1 | 6 | 10 | -1 | 7 | 0.44*
Oc1cccnc1SCc1ccccc1 | -1 | 2 | 4 | 2 | 0.7
C=CCNC(=S)NN=C(C)c1ccccn1 | x | x | x | x | 0.53*
COC(=O)c1cccc(C23CC4(C2)C(CN(Cc2cccnc2)C4c2ccccc2)C3c2ccc(Cl)nc2)c1 (centres undefined) | x | x | x | x | 0.72
COc1cccc(C=NNc2ccc([N+](=O)[O-])cn2)c1O | x | x | x | x | 0.41*
NCCOc1ccc(C23CC4CC(CC(C4)C2)C3)cc1 | 0 | 4 | 8 | -2 | 0.47*
N#CCC(=O)NN=Cc1cccc(OC/C=C/c2ccccc2)c1 | x | x | x | x | 0.74
CC(C)(C)OC(=O)CC1CC=CCC(CC(=O)NCCO)C(=O)N2CCCC2COC1=O (centres undefined) | x | x | x | x | 0.67
CCN1CC2C3C(=O)N(Cc4ccccc4)C(=O)C3[C@](CC)(C1=O)N2C(=O)c1ccccc1 (some centres undefined) | x | x | x | x | 0.68
C#CCNC(=O)C=Cc1ccc(C)cc1 | x | x | x | x | 0.64
CCn1cc(C(=O)O)c(=O)c2cnc(N3CCN(C(=S)NC(=O)c4ccc(Br)cc4)CC3)nc21 | 1 | x | x | 3 | 0.46*
COc1ccc(C(=O)NN=Cc2cc(Br)ccc2O)cc1OC | x | x | x | x | 0.71
C=C1c2c(Cl)ccc(O)c2C(O)=C2C(=O)[C@]3(O)C(O)=C(C(N)=O)C(=O)C(N(C)C)C3C(O)C12 (some centres undefined) | x | x | x | x | 0.075*
O=C(O)Cn1cc(F)c(=O)[nH]c1=O | 0 | x | x | 1 | 0.76
COC(=O)c1ccc(COc2ccccc2C=NO)o1 | x | x | x | x | 0.64
Cc1ccc(S(=O)(=O)CC(=O)Nc2ncc([N+](=O)[O-])s2)cc1 | -2 | -1 | 4 | 0 | 0.64
COc1ccc(C(=O)NNC(=O)c2ccc3ccccc3c2O)cc1 | 3 | 3 | -8 | 5 | 0.69
NC(CO)C(=O)NNCc1ccc(O)c(O)c1O (centres undefined) | 13* | 7 | 2 | 10 | x
SMILES | E coli growth-1 | phage Ecoli inh | Tat export inh | AddAB inh | E coli growth-2
NC(N)=N/N=C/c1c(Cl)cccc1Cl | 12*! | 7 | 3 | 6 | x
CC1c2cccc(O)c2C(O)=C2C(=O)C3(O)C(O)=C(C(N)=O)C(=O)C(N(C)C)C3C(O)C21 (centres undefined) | x | x | x | x | 0.067*
CCN1C(=Cc2ccc3ccccc3[n+]2CC)Sc2cc(C)ccc21 | x | x | x | x | 0.36*
O=C(NN=Cc1ccc[nH]1)c1cncc(Br)c1 | x | x | x | x | 0.7
O=c1c(O)c(-c2ccccc2)oc2cc(O)cc(O)c12 | 3 | 7 | 7 | 6 | 0.69
Cc1ccc(S(=O)(=O)NN=Cc2ccc([N+](=O)[O-])o2)cc1C | x | x | x | x | 0.48*
Cc1cc(C)nc(NN=Cc2c(CO)cnc(C)c2O)n1 | x | x | x | x | 0.72
N#CCc1ccc(NC(=O)/C=C/c2ccc([N+](=O)[O-])o2)cc1 | x | x | 3 | x | 0.41*
CCCCCCCC(=O)OCC(=O)[C@@]1(O)CCC2C3CCC4=CC(=O)CC[C@]4(C)C3C(O)C[C@@]21C (some centres undefined) | x | x | x | x | 0.67
Clc1cc2cccnc2c2ncccc12 | -5 | -1 | -6 | -4 | 0.53*
